In publication PMC7862700, “An all-to-all approach to the identification of sequence-specific readers for epigenetic DNA modifications on cytosine” one finds binding signal data, which are given here for seven sequences.

Common to all, as to experiment: DAPPL (digital affinity profiling via proximity ligation, sequencing); 10 mM Tris-HCl pH 7.5, 50 mM NaCl, 1 mM DTT, 4% glycerol, room temperature, 30 min; GST-TFs on glutathione beads, 16-mer random dsDNA library, 0.1% formaldehyde crosslink after washing; high values mean tight binding
One assay addresses T1, FEV (Homo sapiens, UniProt Q99581 1-238).
T1 sequence: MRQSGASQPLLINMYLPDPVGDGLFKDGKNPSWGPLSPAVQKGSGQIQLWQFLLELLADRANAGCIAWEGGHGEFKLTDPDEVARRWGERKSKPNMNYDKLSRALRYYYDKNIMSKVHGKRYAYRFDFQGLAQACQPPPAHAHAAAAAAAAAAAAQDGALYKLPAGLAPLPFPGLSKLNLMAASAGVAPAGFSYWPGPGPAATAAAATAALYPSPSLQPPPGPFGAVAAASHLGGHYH
As to conditions: protein: recombinant; tags: N-terminal GST; dsDNA, one strand shown. The method in brief:
(§1)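 Binding signal is each hexamer's read frequency for a factor divided by its frequency in the tag-only sample. The factors were GST-fused human transcription factors from yeast, captured on glutathione beads, DNA-barcoded and pooled with that sample. Pools were incubated with 200 nmole of a random double-stranded 16-mer DNA library in Tris/NaCl/DTT/glycerol buffer at room temperature for 30 min, then washed, crosslinked with 0.1% formaldehyde, proximity-ligated with BsaI/T4 ligase (1 h, 37 °C), PCR-amplified and sequenced on an Illumina NextSeq500.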

The target in the next assay is ETV5 (Homo sapiens, UniProt P41161 1-510). As to conditions: protein: recombinant; tags: N-terminal GST; dsDNA, one strand shown. The method in brief:
as §1

A further assay has as its target HSF1 (Homo sapiens, UniProt Q00613 1-529). As to conditions: protein: recombinant; tags: N-terminal GST; chain copies: 3; dsDNA, one strand shown. An outline of the steps: as §1
The next assay concerns the target T2, SPIC (Homo sapiens, UniProt Q8N5J4 1-248).
T2 sequence: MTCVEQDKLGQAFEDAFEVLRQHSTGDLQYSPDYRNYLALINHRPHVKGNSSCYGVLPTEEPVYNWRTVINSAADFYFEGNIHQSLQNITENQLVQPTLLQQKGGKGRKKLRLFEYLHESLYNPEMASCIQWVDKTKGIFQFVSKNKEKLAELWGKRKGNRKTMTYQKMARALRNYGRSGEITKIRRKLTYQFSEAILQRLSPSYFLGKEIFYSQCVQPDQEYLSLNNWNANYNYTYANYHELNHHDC
As to conditions: protein: recombinant; tags: N-terminal GST; dsDNA, one strand shown. An outline of the steps: as §1

The target in the next assay is ELF4 (Homo sapiens, UniProt Q99607 1-663). As to conditions: protein: recombinant; tags: N-terminal GST; dsDNA, one strand shown. The method in brief:
as §1

The target of another assay is T3, ELK4 (Homo sapiens, UniProt P28324-2 1-405).
T3 sequence: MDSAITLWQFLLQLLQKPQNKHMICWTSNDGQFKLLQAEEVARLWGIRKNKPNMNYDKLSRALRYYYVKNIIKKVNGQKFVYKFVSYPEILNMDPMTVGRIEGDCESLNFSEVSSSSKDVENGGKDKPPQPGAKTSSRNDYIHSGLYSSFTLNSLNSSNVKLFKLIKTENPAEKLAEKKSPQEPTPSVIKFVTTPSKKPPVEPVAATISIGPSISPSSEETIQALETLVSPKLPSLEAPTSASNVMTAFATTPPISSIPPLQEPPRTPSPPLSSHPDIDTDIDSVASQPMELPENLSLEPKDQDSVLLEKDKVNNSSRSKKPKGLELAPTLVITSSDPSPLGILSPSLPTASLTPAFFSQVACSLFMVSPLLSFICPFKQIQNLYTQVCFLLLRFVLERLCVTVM
The conditions noted are these: protein: recombinant; tags: N-terminal GST; dsDNA, one strand shown. An outline of the steps:
as §1

Another assay has as its target T4, ETV2 (Homo sapiens, UniProt O00321 1-342).
T4 sequence: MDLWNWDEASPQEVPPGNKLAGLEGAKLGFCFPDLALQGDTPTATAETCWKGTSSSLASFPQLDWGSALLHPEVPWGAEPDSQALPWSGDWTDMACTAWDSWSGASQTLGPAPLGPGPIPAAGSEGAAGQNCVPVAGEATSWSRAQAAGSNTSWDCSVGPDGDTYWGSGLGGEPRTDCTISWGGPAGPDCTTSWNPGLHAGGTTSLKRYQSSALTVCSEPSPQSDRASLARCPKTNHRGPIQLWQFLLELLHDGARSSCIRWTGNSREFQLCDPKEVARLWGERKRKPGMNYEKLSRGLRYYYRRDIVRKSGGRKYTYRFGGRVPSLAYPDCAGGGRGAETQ
The conditions noted are these: protein: recombinant; tags: N-terminal GST; dsDNA, one strand shown. The method in brief: as §1

The target in a further assay is CRX (Homo sapiens, UniProt O43186 1-299). The conditions noted are these: protein: recombinant; tags: N-terminal GST; dsDNA, one strand shown. The method in brief: as §1
Chain of CRX (O43186 whole entry): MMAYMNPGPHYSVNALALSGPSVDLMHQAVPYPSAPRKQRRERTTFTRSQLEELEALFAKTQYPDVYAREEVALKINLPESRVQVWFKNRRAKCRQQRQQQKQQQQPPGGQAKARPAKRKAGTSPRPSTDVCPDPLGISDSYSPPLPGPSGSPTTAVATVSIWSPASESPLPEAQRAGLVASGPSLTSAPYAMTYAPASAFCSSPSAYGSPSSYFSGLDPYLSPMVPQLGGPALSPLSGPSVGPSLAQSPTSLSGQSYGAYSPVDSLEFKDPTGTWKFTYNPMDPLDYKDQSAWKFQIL
In the next assay the target is ETV1 (Homo sapiens, UniProt P50549 1-477). As to conditions: protein: recombinant; tags: N-terminal GST; dsDNA, one strand shown. The method in brief:
as §1

Chain of ETV5 (P41161 whole entry): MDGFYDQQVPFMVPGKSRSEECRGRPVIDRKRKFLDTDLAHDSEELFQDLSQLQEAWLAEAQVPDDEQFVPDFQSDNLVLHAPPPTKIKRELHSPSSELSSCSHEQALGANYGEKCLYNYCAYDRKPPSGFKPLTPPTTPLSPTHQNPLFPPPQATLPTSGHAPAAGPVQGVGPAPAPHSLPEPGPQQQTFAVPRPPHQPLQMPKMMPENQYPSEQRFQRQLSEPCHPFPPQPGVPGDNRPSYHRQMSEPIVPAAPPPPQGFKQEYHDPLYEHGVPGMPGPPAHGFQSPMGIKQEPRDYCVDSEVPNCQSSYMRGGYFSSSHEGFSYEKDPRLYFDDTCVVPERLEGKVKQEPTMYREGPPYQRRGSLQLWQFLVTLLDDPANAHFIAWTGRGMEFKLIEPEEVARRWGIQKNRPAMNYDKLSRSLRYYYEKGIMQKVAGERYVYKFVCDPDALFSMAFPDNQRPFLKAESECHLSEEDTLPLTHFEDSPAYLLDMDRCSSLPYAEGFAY
Chain of ETV1 (P50549 whole entry): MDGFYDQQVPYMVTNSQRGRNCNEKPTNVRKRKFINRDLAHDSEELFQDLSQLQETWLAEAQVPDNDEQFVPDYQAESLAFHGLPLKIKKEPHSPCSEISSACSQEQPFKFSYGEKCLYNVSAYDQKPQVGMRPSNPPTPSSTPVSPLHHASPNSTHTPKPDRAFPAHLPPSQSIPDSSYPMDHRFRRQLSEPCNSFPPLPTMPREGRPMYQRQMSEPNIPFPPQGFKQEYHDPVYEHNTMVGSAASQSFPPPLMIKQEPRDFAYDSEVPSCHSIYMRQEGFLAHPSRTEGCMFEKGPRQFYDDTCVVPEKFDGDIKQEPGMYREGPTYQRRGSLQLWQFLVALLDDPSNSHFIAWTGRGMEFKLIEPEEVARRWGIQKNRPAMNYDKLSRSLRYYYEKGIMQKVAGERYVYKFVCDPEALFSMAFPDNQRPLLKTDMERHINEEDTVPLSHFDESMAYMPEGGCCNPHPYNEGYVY
Chain of ELF4 (Q99607 whole entry): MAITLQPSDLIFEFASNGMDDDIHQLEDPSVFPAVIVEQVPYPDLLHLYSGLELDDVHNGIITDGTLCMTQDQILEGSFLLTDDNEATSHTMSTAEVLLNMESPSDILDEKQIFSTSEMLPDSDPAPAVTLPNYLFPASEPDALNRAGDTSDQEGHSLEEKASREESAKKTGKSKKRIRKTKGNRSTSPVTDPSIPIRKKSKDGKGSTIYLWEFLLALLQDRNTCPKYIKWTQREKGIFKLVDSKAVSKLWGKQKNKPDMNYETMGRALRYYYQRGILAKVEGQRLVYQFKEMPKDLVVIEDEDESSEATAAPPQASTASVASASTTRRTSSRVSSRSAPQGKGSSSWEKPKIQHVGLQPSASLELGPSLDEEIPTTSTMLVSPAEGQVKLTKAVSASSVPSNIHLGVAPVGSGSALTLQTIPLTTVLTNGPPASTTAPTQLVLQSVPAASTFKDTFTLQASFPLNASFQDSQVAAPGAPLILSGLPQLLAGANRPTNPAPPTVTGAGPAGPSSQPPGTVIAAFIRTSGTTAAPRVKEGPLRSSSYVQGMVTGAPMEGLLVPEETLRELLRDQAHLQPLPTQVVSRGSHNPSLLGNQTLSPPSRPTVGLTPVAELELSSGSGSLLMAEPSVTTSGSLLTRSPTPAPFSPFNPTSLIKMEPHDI
Chain of HSF1 (Q00613 whole entry): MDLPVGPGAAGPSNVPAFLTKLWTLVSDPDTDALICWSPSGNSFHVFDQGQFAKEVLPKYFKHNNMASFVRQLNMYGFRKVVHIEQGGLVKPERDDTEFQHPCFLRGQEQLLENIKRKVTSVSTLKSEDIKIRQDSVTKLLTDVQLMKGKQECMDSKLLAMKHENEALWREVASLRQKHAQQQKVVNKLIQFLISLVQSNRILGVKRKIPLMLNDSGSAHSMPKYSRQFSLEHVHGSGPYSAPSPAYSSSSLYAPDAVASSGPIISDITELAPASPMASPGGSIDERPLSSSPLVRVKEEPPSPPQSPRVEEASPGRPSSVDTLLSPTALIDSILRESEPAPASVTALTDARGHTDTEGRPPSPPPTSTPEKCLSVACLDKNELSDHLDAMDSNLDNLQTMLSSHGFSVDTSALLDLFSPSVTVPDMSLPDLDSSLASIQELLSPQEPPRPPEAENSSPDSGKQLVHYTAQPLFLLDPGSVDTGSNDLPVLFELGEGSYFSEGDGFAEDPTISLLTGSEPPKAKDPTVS

On to ACTCCA, for which the binding signal with FEV is 1.21 fold enrichment (6-mer frequency, TF over GST control); in the assay with ETV5 it was 1.24 fold enrichment (6-mer frequency, TF over GST control); with HSF1, 1.14 fold enrichment (6-mer frequency, TF over GST control); with SPIC it was 1.18 fold enrichment (6-mer frequency, TF over GST control); with ELF4, 1.23 fold enrichment (6-mer frequency, TF over GST control); with ELK4, 1.05 fold enrichment (6-mer frequency, TF over GST control). In addition, the binding signal with ETV2 is 1.15 fold enrichment (6-mer frequency, TF over GST control); in the assay with CRX, 1.06 fold enrichment (6-mer frequency, TF over GST control); with ETV1, 1.22 fold enrichment (6-mer frequency, TF over GST control).

For the sequence GATTTG, the binding signal in the assay with FEV is 1.11 fold enrichment (6-mer frequency, TF over GST control); with ETV5, 1.25 fold enrichment (6-mer frequency, TF over GST control); with HSF1 it was 1.39 fold enrichment (6-mer frequency, TF over GST control); with SPIC, 1.17 fold enrichment (6-mer frequency, TF over GST control); with ELF4 it was 1.13 fold enrichment (6-mer frequency, TF over GST control); with ELK4 it was 1.19 fold enrichment (6-mer frequency, TF over GST control). The binding signal is 1.19 fold enrichment (6-mer frequency, TF over GST control) in the assay with ETV2; 1.78 fold enrichment (6-mer frequency, TF over GST control) in the assay with CRX; 1.14 fold enrichment (6-mer frequency, TF over GST control) with ETV1.

Consider TCGCAA, for which the binding signal is 1.11 fold enrichment (6-mer frequency, TF over GST control) with FEV; 1.06 fold enrichment (6-mer frequency, TF over GST control) in the assay with ETV5; 1.22 fold enrichment (6-mer frequency, TF over GST control) with HSF1; 1.32 fold enrichment (6-mer frequency, TF over GST control) in the assay with SPIC; 1.15 fold enrichment (6-mer frequency, TF over GST control) in the assay with ELF4; 1.03 fold enrichment (6-mer frequency, TF over GST control) with ELK4. Further, the binding signal is 1.18 fold enrichment (6-mer frequency, TF over GST control) with ETV2; 1.05 fold enrichment (6-mer frequency, TF over GST control) with CRX; 1.1 fold enrichment (6-mer frequency, TF over GST control) in the assay with ETV1.

In the case of TTTCGC, the binding signal was 1.16 fold enrichment (6-mer frequency, TF over GST control) with FEV; 1.08 fold enrichment (6-mer frequency, TF over GST control) in the assay with ETV5; 1.32 fold enrichment (6-mer frequency, TF over GST control) with HSF1; 1.2 fold enrichment (6-mer frequency, TF over GST control) with SPIC; 1.08 fold enrichment (6-mer frequency, TF over GST control) with ELF4; 1.24 fold enrichment (6-mer frequency, TF over GST control) with ELK4. Besides, the binding signal with ETV2 is 1.39 fold enrichment (6-mer frequency, TF over GST control); with CRX, 1.19 fold enrichment (6-mer frequency, TF over GST control); with ETV1, 1.09 fold enrichment (6-mer frequency, TF over GST control).

ACTCGA: the binding signal is 1.29 fold enrichment (6-mer frequency, TF over GST control) with FEV; 1.27 fold enrichment (6-mer frequency, TF over GST control) with ETV5; 1.99 fold enrichment (6-mer frequency, TF over GST control) with HSF1; 1.51 fold enrichment (6-mer frequency, TF over GST control) with SPIC; 1.31 fold enrichment (6-mer frequency, TF over GST control) with ELF4; 1.35 fold enrichment (6-mer frequency, TF over GST control) in the assay with ELK4. Besides, the binding signal with ETV2 was 1.46 fold enrichment (6-mer frequency, TF over GST control); in the assay with CRX it was 1.37 fold enrichment (6-mer frequency, TF over GST control); in the assay with ETV1, 1.33 fold enrichment (6-mer frequency, TF over GST control).

As to GGCTAG, the binding signal with FEV was 1.08 fold enrichment (6-mer frequency, TF over GST control); with ETV5, 1.06 fold enrichment (6-mer frequency, TF over GST control); with HSF1 it was 1.18 fold enrichment (6-mer frequency, TF over GST control); with SPIC, 1.2 fold enrichment (6-mer frequency, TF over GST control); with ELF4, 1.1 fold enrichment (6-mer frequency, TF over GST control); in the assay with ELK4 it was 1.22 fold enrichment (6-mer frequency, TF over GST control). Besides, the binding signal with ETV2 was 1.15 fold enrichment (6-mer frequency, TF over GST control); in the assay with CRX, 1.05 fold enrichment (6-mer frequency, TF over GST control); in the assay with ETV1, 1.03 fold enrichment (6-mer frequency, TF over GST control).

Take CTTGTT: the binding signal is 1.15 fold enrichment (6-mer frequency, TF over GST control) with FEV; 1.22 fold enrichment (6-mer frequency, TF over GST control) in the assay with ETV5; 1.09 fold enrichment (6-mer frequency, TF over GST control) with HSF1; 1.25 fold enrichment (6-mer frequency, TF over GST control) with SPIC; 1.22 fold enrichment (6-mer frequency, TF over GST control) with ELF4; 1.17 fold enrichment (6-mer frequency, TF over GST control) in the assay with ELK4. The binding signal with ETV2 was 1.14 fold enrichment (6-mer frequency, TF over GST control); in the assay with CRX, 1.1 fold enrichment (6-mer frequency, TF over GST control); with ETV1 it was 1.31 fold enrichment (6-mer frequency, TF over GST control).
